Results taken from the supplement of paper PMC11219838.

Tests used:
Details in all cases: 60 µM; 5 days; temperature: 20 °C
[1] = test system: Meloidogyne hapla J2; assay: proportion of mobile M. hapla J2 relative to DMSO control (fraction of DMSO control); higher = more viable, less nematicidal, active = 0.7 or less
Method in brief: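 Sealed 96-well plates, each well holding around 25 M. hapla J2 in distilled water with compound pinned to 60 µM final (0.6% v/v DMSO), were shaken at 200 rpm for 5 days at 20 °C. Then 2 µL of 1 M NaOH was added to each well. Microscope-scored mobility was normalised to the mean of DMSO-only wells from the same plate. Eight such wells were on each plate, and the two biological replicates were averaged.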

[2] = test system: Caenorhabditis elegans dauer (daf-2(e1370)); assay: proportion of mobile C. elegans dauer larvae relative to DMSO control (fraction of DMSO control); higher = more viable, less nematicidal, active = 0.63 or less; extreme values may be limits of the assay
Method in brief: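 Synchronized C. elegans larvae were kept for 48 h at 25 °C on MYOB plates seeded with E. coli OP50 to induce dauer formation, and roughly 20 dauers were transferred into each well of a 96-well plate containing liquid NGM. Compound was pinned in to a final concentration of 60 µM with 0.6% v/v DMSO, and the sealed plates were shaken at 200 rpm for 5 days at 20 °C. The fraction of mobile worms was scored under a dissection microscope against DMSO-only wells and averaged across two biological replicates.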

[3] = test system: Ditylenchus dipsaci; assay: proportion of mobile D. dipsaci (mixed stage) relative to DMSO control (fraction of DMSO control); higher = more viable, less nematicidal, active = 0.86 or less; extreme values may be limits of the assay
Method in brief: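 Mobility, expressed relative to DMSO controls, is the mean of two biological replicates. The test organisms were D. dipsaci grown on pea plants in Gamborg B-5 agar and extracted into water by filter funnel, with about 20 added per well of a 96-well plate in distilled water. Compound was pinned to 60 µM final (0.6% v/v DMSO), plates were sealed and shaken at 200 rpm for 5 days at 20 °C, and mobile worms were scored under a microscope once 2 µL 1 M NaOH had been added.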

O=C(CSc1nnc(-c2ccccc2)o1)N1CCc2ccccc21
inactive: proportion of mobile M. hapla J2 [1] 0.993 | proportion of mobile C. elegans dauer larvae [2] 1 | proportion of mobile D. dipsaci [3] 1

Cc1ccccc1-c1noc(-c2ccccc2OCC(N)=O)n1
inactive: proportion of mobile M. hapla J2 [1] 0.993 | proportion of mobile C. elegans dauer larvae [2] 1 | proportion of mobile D. dipsaci [3] 1

O=C(Nc1cccnc1)c1ccccc1-c1nc(-c2ccc(Cl)cc2)no1
inactive: proportion of mobile M. hapla J2 [1] 0.934 | proportion of mobile C. elegans dauer larvae [2] 1 | proportion of mobile D. dipsaci [3] 1

COc1ccc(C)cc1NC(=O)CSc1nnc(-c2ccc(Br)cc2)o1
inactive: proportion of mobile M. hapla J2 [1] 0.938 | proportion of mobile C. elegans dauer larvae [2] 1 | proportion of mobile D. dipsaci [3] 1

COc1nc(-c2ccc(C)cc2)ccc1-c1noc(-c2ccc(F)cc2)n1
inactive: proportion of mobile M. hapla J2 [1] 0.925 | proportion of mobile C. elegans dauer larvae [2] 1 | proportion of mobile D. dipsaci [3] 1

CC(C)C(=O)Nc1ccccc1-c1nc(-c2ccccc2)no1
inactive: proportion of mobile M. hapla J2 [1] 0.957 | proportion of mobile C. elegans dauer larvae [2] 1 | proportion of mobile D. dipsaci [3] 1

Ic1ccc(CSc2nnc(-c3ccccc3)o2)cc1
inactive: proportion of mobile M. hapla J2 [1] 0.991 | proportion of mobile C. elegans dauer larvae [2] 1 | proportion of mobile D. dipsaci [3] 1

Cc1cccc(-c2noc(COc3ccc(C)cc3C)n2)c1
inactive: proportion of mobile M. hapla J2 [1] 1.09 | proportion of mobile C. elegans dauer larvae [2] 1 | proportion of mobile D. dipsaci [3] 1

Cc1ccc(-c2noc(COc3ccccc3Cl)n2)cc1
inactive: proportion of mobile M. hapla J2 [1] 0.96 | proportion of mobile C. elegans dauer larvae [2] 1 | proportion of mobile D. dipsaci [3] 1

Cc1ccccc1-c1nnc(SCC(=O)Nc2cc(C(F)(F)F)ccc2N2CCOCC2)o1
inactive: proportion of mobile M. hapla J2 [1] 0.934 | proportion of mobile C. elegans dauer larvae [2] 1 | proportion of mobile D. dipsaci [3] 1

O=C(NC1CCCCC1)c1ccccc1-c1nc(-c2ccc(F)cc2)no1
inactive: proportion of mobile M. hapla J2 [1] 0.863 | proportion of mobile C. elegans dauer larvae [2] 1 | proportion of mobile D. dipsaci [3] 1

O=C(CSc1nnc(-c2ccc(Br)cc2)o1)Nc1nccs1
inactive: proportion of mobile M. hapla J2 [1] 1.01 | proportion of mobile C. elegans dauer larvae [2] 1 | proportion of mobile D. dipsaci [3] 1

CCOc1nc(C)ccc1-c1noc(-c2ccccc2F)n1
inactive: proportion of mobile M. hapla J2 [1] 0.851 | proportion of mobile C. elegans dauer larvae [2] 1 | proportion of mobile D. dipsaci [3] 1

c1ccc2cc(-c3nc(-c4ccncc4)no3)ccc2c1
inactive: proportion of mobile M. hapla J2 [1] 0.994 | proportion of mobile C. elegans dauer larvae [2] 1 | proportion of mobile D. dipsaci [3] 1

Cc1ccc(-c2nc(-c3ccccc3)no2)cc1Cl
inactive: proportion of mobile M. hapla J2 [1] 0.996 | proportion of mobile C. elegans dauer larvae [2] 1 | proportion of mobile D. dipsaci [3] 1

N#Cc1ccccc1CSc1nnc(-c2ccco2)o1
inactive: proportion of mobile M. hapla J2 [1] 0.859 | proportion of mobile C. elegans dauer larvae [2] 0.85 | proportion of mobile D. dipsaci [3] 1

O=C(Nc1ccccc1-c1nc(-c2cccnc2)no1)c1ccc(Cl)cc1
inactive: proportion of mobile M. hapla J2 [1] 0.98 | proportion of mobile C. elegans dauer larvae [2] 1 | proportion of mobile D. dipsaci [3] 1
